ELG1 repair inh: ELG1-dependent DNA repair inhibition; HEK293T ELG1-luciferase reporter, luminescence, 16 h; DNA damage induced by 5-fluorouridine; Potency, µM (series often up to 46.1 µM), actives largely listed as inhibitors; 330,000 compounds, 2.3% hits; AID 504467; note: nearly all actives have a fitted effect of over 55% in size
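Reporter activity after DNA damage by 5-fluorouridine is monitored. Compound-treated cells incubate 16 hr at 37 °C, then ONE-Glo is added for 30 min before luminescence reading.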
TDP1 cell noCPT: qHTS for Inhibitors of human tyrosyl-DNA phosphodiesterase 1 (TDP1): qHTS in cells in absence of CPT; AID 686978, 2013; 420,000 compounds, 15% hits; DT40 Tdp1-/- hTDP1 cells, no CPT, ATP luminescence, 48 h; Potency, µM (top dose mostly 46.2 µM), actives largely listed as inhibitors; note: nearly all actives have a fitted effect of over 55% in size
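Stably hTDP1-transfected Tdp1-null chicken DT40 cells were treated with library compounds minus camptothecin and grown for at least 48 hr at 37 °C, after which cellular ATP was quantified by luminescence.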
HT1080 IDH1KD tx: toxicity to HT-1080 IDH1 knockdown cells (counter line); Potency, µM (top dose mostly 46.1 µM), most hits filed as cytotoxic; HT-1080 IDH1 knockdown viability, ATP luminescence, 48 h; 360,000 compounds, 2% hits
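Assay cells: HT-1080 with IDH1 knockdown, 750 per well, RPMI/5% FBS. Exposure: 48 h at 37 °C following 2 h pre-incubation. Read: CellTiter-Glo luminescence; fitted concentration-response, curve class assigned.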
HT1080-NT tox: kills 2HG-producing HT-1080-NT fibrosarcoma cells; HT-1080-NT fibrosarcoma viability, CellTiter-Glo ATP luminescence, 48 h; 360,000 compounds, 1.6% hits; Potency, µM (top dose mostly 46.1 µM), hits mostly cytotoxic;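 note: NT is the 2HG producing partner of a matched IDH1 knockdown line; nearly all actives have a fitted effect of over 55% in size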
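Toxicity toward the 2HG-producing NT line was scored as %Activity, normalised to DMSO and no-cell wells, from CellTiter-Glo luminescence after 48 hours' treatment.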
TDP1 cell CPT: growth inhibition of DT40 Tdp1-/-;hTDP1 cells with camptothecin (screen for TDP1 inhibitors) | Potency, µM (series often up to 46.2 µM), most hits filed as inhibitors | 420,000 compounds, 12% hits | AID 686979 | chicken DT40 Tdp1-/-;hTDP1 cells + 20 nM CPT, ATP luminescence, 48 h; note: nearly all actives have a fitted effect of over 55% in size
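Chicken DT40 Tdp1-/- cells complemented with human TDP1, 400 cells/well, exposed to compounds plus 20 nM camptothecin for at least 48 h at 37 C; viability read as ATP content by CellTiter-Glo luminescence.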
IL-1B inflam inh: inhibitors of inflammasome signaling (IL-1 beta secretion) | activity change, % at 57.5 µM | 360,000 compounds, 4.7% hits | THP-1 LPS/ATP IL-1B secretion, AlphaLISA, 16 h; active compounds read low | AID 743279; in the data active = activity change below about -50%; inconclusive = mostly about -30% to -49%
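THP-1 cells pretreated 1 hr with compounds (up to 57.5 uM final), then stimulated with LPS (250 ng/mL final) plus ATP (1.25 mM final); secreted IL-1B measured by AlphaLISA after 16 hr, decreased signal indicating inhibition.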
Numbers stand for hits; 0 = inactive; ? = inconclusive; - = no result given. Compounds with a hit are over-represented: about 19% of the library has one in this group of screens. Unless noted, calls come from the whole dose curve; as a rule, active = well fitted curve in the direction sought with a large enough effect; inconclusive = small, poorly fitted or top-dose-only effect, or another doubt; inactive = no such curve, though single readings can be large; an effect the other way counts as inactive or inconclusive.

SMILES	ELG1 repair inh	TDP1 cell noCPT	HT1080 IDH1KD tx	HT1080-NT tox	TDP1 cell CPT	IL-1B inflam inh
Cc1ccc(C(C)C)c(OCC(=O)Nc2ccccc2N2CCN(C)CC2)c1	?	15µM	?	?	?	-59
O=C(Nc1cccc([N+](=O)[O-])c1)c1ccc([N+](=O)[O-])o1	-	3.66µM	?	?	1.84µM	-103.2
COC(=O)[C@@]12C[C@@H](CC(=O)NCCCCc3ccccc3)C(=O)N(Cc3cccc4ccccc34)C1=CCC(C)(C)C2	-	20.6µM	0	?	?	?
CC(Oc1ccc2ccc(=O)oc2c1)C(=O)NC1CC(C)(C)NC(C)(C)C1 (configuration not stated)	?	0	0	0	0	0
Cc1cc(C)cc(Oc2ccccc2C=O)c1	?	4.6µM	?	0	5.8µM	0
CCOc1ccc(S(=O)(=O)N(C(=O)c2ccncc2)c2ccc3oc(C)c(C(=O)OC)c3c2)cc1	-	0.92µM	-	-	1µM	-
CC(C)[C@H](CO)Nc1nc(NCc2ccc(S(N)(=O)=O)cc2)c2ncn(C(C)C)c2n1	?	?	?	?	?	-103.4
COCC(C)NC(=O)COCc1cc(-c2ccc3c(c2)OCO3)on1 (configuration not stated)	0	0	0	0	0	0
CCc1cccc(NC(=O)CC(c2ccc(OC)cc2)N2Cc3ccccc3C2=O)c1 (configuration not stated)	-	16µM	-	-	21µM	-
CNC[C@H](CC1CCCCC1)NC[C@H](CO)NCC1(c2ccccc2)CC1	0	21µM	?	?	?	0
O=S(=O)(O)c1cc(O)c2c(O)c(N=Nc3cc(Cl)ccc3O)c(S(=O)(=O)O)cc2c1	?	18µM	?	?	18µM	0
O=C1N(c2cccc(Cl)c2)C(c2ccc(Cl)cc2)N2CCCN12 (configuration not stated)	0	0	0	0	0	0
Cc1ccc(NC(=O)CN(C)CCOc2ccccc2)c([N+](=O)[O-])c1	0	0	0	0	?	0
CC(=O)NC(Cc1c(F)c(F)c(F)c(F)c1F)C(=O)NCC(N)C(=O)c1ccccc1 (configuration not stated)	-	20µM	0	0	?	-
COc1ccccc1CNC(=O)Cn1nc(C)n2cccc2c1=O	-	0	-	-	0	-
Cc1ccc(NC(=O)c2sc(Cl)nc2C)c(C)c1	0	0	0	0	0	-65
CCN(CC)S(=O)(=O)c1ccc(C(C)NC(=O)Cc2c[nH]c3ccccc23)cc1 (configuration not stated)	0	?	0	0	0	0
COc1ccc(CN(C(=O)c2ccc(C)cc2)C2CCS(=O)(=O)C2)cc1 (configuration not stated)	0	0	0	0	0	0
CC(=O)Nc1ccc(S(=O)(=O)N2CCC(N3CCCCCC3)CC2)cc1	0	0	0	0	0	?
CCc1ccc(NC(=O)Cn2c3[n+](c4c(F)c(F)ccc42)CCCCC3)cc1	0	5.8µM	0	0	2.59µM	?
COCCn1c(=O)c(C)nc2cnc(N3CCOCC3)nc21	-	0	-	-	0	-
COc1nc(C)ccc1-c1noc(-c2ccccn2)n1	?	0	0	0	0	?
CCc1ccc(OCC(=O)Nc2ccc(S(=O)(=O)N3CCOCC3)cc2)cc1	0	0	0	0	0	0
CCCNC(=O)C1(C)CCN(Cc2ccc(Oc3ccccc3)cc2)C1 (configuration not stated)	-	?	?	?	?	0
COc1ccc(C(N)c2csc(Nc3ncccn3)n2)cc1 (configuration not stated)	-	?	0	0	?	0
Cc1ccc(C(=O)Nc2ccccc2N2CCCCC2)o1	0	?	0	0	26µM	0
O=C(NCC(c1cccnc1)N1CCN(c2ccccc2F)CC1)c1ccc(F)cc1 (configuration not stated)	-	21µM	-	-	15µM	-
COc1ccc(-c2oc3ccc(-c4cc(OC)c(OC)c(OC)c4)cc3c2-c2ccc(OC)nc2)cc1	0	11.6µM	0	0	14.6µM	0
O=C1NC(c2ccccc2)N=C2Oc3ccccc3C=C12 (configuration not stated)	-	4.6µM	?	?	4.6µM	-54

Screens: PubChem BioAssay, National Center for Advancing Translational Sciences (NCATS)
